Bioassay records deposited in PubChem by several laboratories.
An excerpt weighted towards active compounds, which were near 3.8% of everything screened.
Mdm2-MdmX inh: inhibitors of human Mdm2/MdmX interaction | SaOS-2 split-luciferase Mdm2/MdmX complementation, luminescence | inhibition, % at 8 µM | 330,000 tested, 3% active | AID 485346;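 active means inhibition of at least 50% at 8 µM in the primary screen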
697 NFkB inh: inhibitors of the PMA/ionomycin-induced NF-kB reporter in 697 B cells. 697 B-cell NF-kB luciferase reporter, 16 h. inhibition, % at 4 µM. 330,000 tested, 0.33% active. AID 435022; in the data active means inhibition above about 35%
Jurkat NFkB inh: inhibitors of the PMA/ionomycin-induced NF-kB reporter in Jurkat cells; AID 435003; inhibition, % at 4 µM; PMA/ionomycin-induced NF-kB luciferase reporter, luminescence; 330,000 tested, 0.53% active; in the data active means inhibition above about 50%
Beta cell apopt: beta cell apoptosis inhibition; AID 435005; 300,000 tested, 0.8% active; INS-1E cytokine-induced death, ATP luminescence, 48 h; percent of positive-control rescue, neutral wells zero; protection from apoptosis, % (test concentration not listed);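 active means Every replicate reaches about 75%, or at least half do and their mean reaches it too, limit read from the data; inconclusive means At least half of replicates reach the limit but their mean does not; inactive means Under half of replicates reach the limit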;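 further: higher means more ATP so stronger rescue from cytokine killing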
Bfl-1 A1 inh: inhibitors of the anti-apoptotic protein A1, read as caspase activation; caspase activation, % (concentration not given with the values); MEF A1-2A-BIM cells, Caspase-Glo 3/7 luminescence, 3 h; percent of clofoctol response, vehicle zero; 330,000 tested, 0.066% active; AID 2462;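 active means over half of replicate activation scores above 10%, or exactly half above 10 with the replicate mean above 10; inconclusive means replicate mean below 10 yet half the replicates above 10; inactive means over half of replicates below 10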
NTR1 ag: agonists of human neurotensin receptor NTR1; NTR1-U2OS beta-arrestin-GFP spot imaging, agonist mode; activation, % at 20 µM; AID 493036; P30989; 330,000 tested, 0.17% active;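 active means activation at or above 40% of the spot to cytoplasm intensity ratio, with at least 20 cells analyzed; inconclusive means wells under 20 cells, flagged as cytotoxic or low count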
Target sequence (P30989 whole entry, looked up): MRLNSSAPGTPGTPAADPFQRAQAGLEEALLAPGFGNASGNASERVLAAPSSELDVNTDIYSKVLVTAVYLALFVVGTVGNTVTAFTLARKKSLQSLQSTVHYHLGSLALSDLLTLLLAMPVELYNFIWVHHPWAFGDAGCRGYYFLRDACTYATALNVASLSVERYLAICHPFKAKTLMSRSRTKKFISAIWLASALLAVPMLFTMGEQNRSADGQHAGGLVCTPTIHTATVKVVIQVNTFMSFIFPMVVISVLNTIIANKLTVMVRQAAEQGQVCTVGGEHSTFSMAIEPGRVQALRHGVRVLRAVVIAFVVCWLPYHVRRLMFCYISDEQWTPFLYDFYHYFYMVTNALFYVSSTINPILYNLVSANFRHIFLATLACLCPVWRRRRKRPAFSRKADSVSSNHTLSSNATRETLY
NTR1 ag conf: confirmation of agonists of human NTR1; shares compounds with NTR1 ag; NTR1-U2OS beta-arrestin-GFP translocation imaging; activation, % at 20 µM; 480 tested, 38% active;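 active means mean activation at 20 µM of at least 40%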
Large screens that a line does not name were inactive (follow-up assays come after a bar, where shown).

O=S(=O)(c1ccc(N2CC=C(c3ccccc3)CC2)nc1)N1CCCC1	NTR1 ag 50 | NTR1 ag conf inactive
CSCCC(NC(=O)COc1ccccc1)C(=O)N(C)Cc1ccc(SC)cc1 (centres undefined)	none
Cn1cccc1C1CCCN1CC(=O)Nc1ccc(F)c(F)c1F (centres undefined)	none
COc1ccccc1CNC(=O)CNC(=O)c1sc2ccccc2c1Cl	none (no result: Beta cell apopt)
COc1ccccc1-c1cn[nH]c1-c1ccc(OCc2ccccc2F)cc1O	NTR1 ag 40 | NTR1 ag conf inactive
CC(C)C[C@H](NC(=O)c1[nH]cnc1C(=O)Nc1ccc(Cl)cc1)C(=O)OC(C)(C)C	NTR1 ag 56 | NTR1 ag conf inactive
O=c1/c(=C\c2ccc(O)cc2)sc2nc(-c3ccccc3)c(-c3ccccc3)n12	NTR1 ag 46 | NTR1 ag conf inactive
Cc1ccc2[nH]c3c(N4CCN(Cc5ccccc5)CC4)ncnc3c2c1	NTR1 ag 43 | NTR1 ag conf inactive
CCCOC(=O)c1cccc(Nc2nc(-c3cccnc3)nc3ccccc23)c1	NTR1 ag 44 | NTR1 ag conf 44
Cc1cccn2c(=O)c3cc(C(=O)NC4CCCC4)c(=N)n(CCc4ccccc4)c3nc12	none
CCCCN(C(=O)c1ccc2c(c1)S(=O)(=O)N=C1CCCCCN12)c1c(N)n(CCCC)c(=O)[nH]c1=O	none
CC(C)(C)OC(=O)[C@H](Cc1ccccc1)NC(=O)c1nc[nH]c1C(=O)NCCCCCN	none
COc1ccc(OC)c(NC(=O)Cn2cc(C(=O)c3ccco3)c3ccccc32)c1	none
Cc1cccnc1NC(=O)CCCNC(=O)c1ccc(Cl)cc1	none
Cc1nnc(SCC(=O)NCCC2=CCCCC2)[nH]c1=O	none
Nc1nnc(CCS(=O)(=O)c2cc(Cl)ccc2Cl)s1	none
CC1(C)Cc2c(cnn2-c2ccc(F)cc2)C(NC(=O)C2CCC2)C1 (centres undefined)	none
CC(C)(C)c1nnc(NC(=O)c2ccc3c(c2)OCO3)s1	none
Cc1ccc2c(c1)[nH]c1c(N3CCN(Cc4ccccc4)CC3)ncnc12	Beta cell apopt 113, NTR1 ag 56 | NTR1 ag conf inactive
O=[N+]([O-])c1ccc(COc2ccc(-c3[nH]ncc3-c3ccccc3)c(O)c2)cc1	NTR1 ag 42 | NTR1 ag conf inactive
COc1ccc(Cl)cc1-c1nc(-c2ccc(NC(=O)c3ccncc3)cc2)no1	none
Cc1ccc(-c2nc(Nc3ccc(O)cc3)c3ccccc3n2)cc1	NTR1 ag 42 | NTR1 ag conf inactive
CCCCOc1ccc(CSC(=N)N)cc1Cl	NTR1 ag 50 | NTR1 ag conf inactive
CCCCCCOc1ccc(NC(=O)CC2C(=O)N(CC)C(=S)N2Cc2ccco2)cc1 (centres undefined)	NTR1 ag 40 | NTR1 ag conf inactive
OCCNc1nc(Nc2ccccc2Oc2ccccc2)nc(N2CCCC2)n1	NTR1 ag 46 | NTR1 ag conf inactive
Cc1ccc(NC2Sc3ccccc3NC2=O)cc1Cl (centres undefined)	NTR1 ag 51 | NTR1 ag conf inactive
Cc1cccc(NC(=O)c2nc[nH]c2C(=O)N[C@@H](CC(C)C)C(=O)OC(C)(C)C)c1	NTR1 ag 52 | NTR1 ag conf inactive
O=C1ON=C(c2ccc(Cl)cc2)/C1=C/c1ccc(O)cc1	NTR1 ag 66 | NTR1 ag conf 98
Cc1ccc(S(=O)(=O)CCC(=O)OC(C)C(=O)N2CCc3ccccc32)cc1 (centres undefined)	none (no result: Beta cell apopt)
CC(C)c1nnc(NC(=O)c2ccc3ccccc3c2)s1	NTR1 ag 45 | NTR1 ag conf inactive
C[C@H](NC(=O)c1nc[nH]c1C(=O)NCc1ccc(CNC(=O)OC(C)(C)C)cc1)C(=O)OCc1ccccc1	Bfl-1 A1 inh inconclusive, NTR1 ag 55 | NTR1 ag conf 56
CC(=O)c1cccn1S(=O)(=O)c1ccccc1	none
O=C(Nc1ccc2c(c1)C(=O)NC2=O)c1ccc(Cl)s1	none (no result: Beta cell apopt)
Cc1[nH]c2ccccc2c1/C=N/Nc1ccccc1[N+](=O)[O-]	NTR1 ag 40 | NTR1 ag conf inactive
O=C(CCN1C(=O)c2cccc([N+](=O)[O-])c2C1=O)NC1CCCCCC1	none
Nc1nc(Nc2ccccc2)nc(NC2CCCCC2)c1[N+](=O)[O-]	NTR1 ag 87 | NTR1 ag conf inactive
CC(=O)c1c(C)[nH]c(C(=O)OC(C)C(=O)Nc2ccc(C)c(S(=O)(=O)N3CCOCC3)c2)c1C (centres undefined)	none
Cc1ccc(CNS(=O)(=O)c2ccc(-c3cnc(C4CC4)o3)cc2)cc1	none
CCc1ccc(N2CC(C(=O)OCc3nc4ccsc4c(=O)[nH]3)CC2=O)cc1 (centres undefined)	none
Cc1ccc(NC(=O)COc2ccc3c(c2)OCO3)c(Cl)c1	none (no result: Beta cell apopt, Bfl-1 A1 inh)
O=C(CCCOC(=O)c1ccc(O)cc1O)c1ccc(Br)cc1	none (no result: Beta cell apopt, Bfl-1 A1 inh)
O=C(Nc1ccc(Cl)cc1)c1nc[nH]c1C(=O)NCc1ccccc1	NTR1 ag 50 | NTR1 ag conf inactive
O=C(/C=C\c1ccccc1OC(=O)c1ccccc1F)c1cc2ccccc2o1	NTR1 ag 67 (no result: Beta cell apopt) | NTR1 ag conf 74
CC1(C2CC2)NC(=O)N(CC(=O)Nc2ccc(F)cc2F)C1=O (centres undefined)	none
COc1ccccc1-c1cn[nH]c1-c1ccc(OCc2ccc(F)cc2)cc1O	NTR1 ag 40 | NTR1 ag conf inactive
CC(C)(C)OC(=O)NCCCCCNC(=O)c1[nH]cnc1C(=O)N[C@@H](Cc1ccccc1)C(=O)OC(C)(C)C	NTR1 ag 47 | NTR1 ag conf inactive
CC(C)(C)c1ccccc1NC(=O)COC(=O)CN1C(=O)NC2(CCCC2)C1=O	none
COc1cccc(C2(C)NC(=O)N(CC(=O)c3cc(C)n(C4CC4)c3C)C2=O)c1 (centres undefined)	none
Cc1ccc(-c2nc(Nc3cccc(O)c3)c3ccccc3n2)cc1	NTR1 ag 57 | NTR1 ag conf 44
Cc1ccc(OCCN2CCN(c3nc(NCc4ccco4)c4ccccc4n3)CC2)cc1	NTR1 ag 50 | NTR1 ag conf inactive
CCN(CC)C(=O)[C@H]1CC(CC(=O)NCc2cccc(C(F)(F)F)c2)C(=O)N2CCc3c([nH]c4ccc(OC)cc34)[C@]12C (some centres undefined)	none (no result: Jurkat NFkB inh, Beta cell apopt, Bfl-1 A1 inh)
Cc1ccc2[nH]c(C)c(/C=N/Nc3nc4ccccc4s3)c2c1	NTR1 ag 41 | NTR1 ag conf inactive
O=C(Nc1ncc(Cc2ccc(Cl)cc2Cl)s1)c1ccc([N+](=O)[O-])cc1	NTR1 ag 48 | NTR1 ag conf inactive
COc1ccc(CN2C(=O)COc3ccccc32)cc1	Bfl-1 A1 inh inconclusive
CCOC(=O)c1ccc2nc(NC(=O)c3cccs3)sc2c1	none
Cc1ccccc1NS(=O)(=O)c1ccc(C(=O)NCC(C)(C)N2CCOCC2)cc1	none
O=C(NCC(=O)N1CCN(S(=O)(=O)c2ccccc2F)CC1)c1ccc(Br)o1	none
Oc1ccc(Br)cc1/C=N/NC(=S)NCCc1ccccc1	NTR1 ag 60 | NTR1 ag conf inactive
